We go through 21 compounds from PubChem BioAssay (NCATS).

The structures appear in SMILES notation. Records with an inconclusive call do not appear. Values without a mark were called inactive. Calls come from the whole dose curve; as a rule, active = well fitted inhibition curve with a large enough effect; inconclusive = small, poorly fitted or top-dose-only effect; inactive = flat fitted curve, though single readings scatter.

Sequence of Lysine-specific demethylase 5B (Homo sapiens) (Q9UGL1 whole entry, looked up): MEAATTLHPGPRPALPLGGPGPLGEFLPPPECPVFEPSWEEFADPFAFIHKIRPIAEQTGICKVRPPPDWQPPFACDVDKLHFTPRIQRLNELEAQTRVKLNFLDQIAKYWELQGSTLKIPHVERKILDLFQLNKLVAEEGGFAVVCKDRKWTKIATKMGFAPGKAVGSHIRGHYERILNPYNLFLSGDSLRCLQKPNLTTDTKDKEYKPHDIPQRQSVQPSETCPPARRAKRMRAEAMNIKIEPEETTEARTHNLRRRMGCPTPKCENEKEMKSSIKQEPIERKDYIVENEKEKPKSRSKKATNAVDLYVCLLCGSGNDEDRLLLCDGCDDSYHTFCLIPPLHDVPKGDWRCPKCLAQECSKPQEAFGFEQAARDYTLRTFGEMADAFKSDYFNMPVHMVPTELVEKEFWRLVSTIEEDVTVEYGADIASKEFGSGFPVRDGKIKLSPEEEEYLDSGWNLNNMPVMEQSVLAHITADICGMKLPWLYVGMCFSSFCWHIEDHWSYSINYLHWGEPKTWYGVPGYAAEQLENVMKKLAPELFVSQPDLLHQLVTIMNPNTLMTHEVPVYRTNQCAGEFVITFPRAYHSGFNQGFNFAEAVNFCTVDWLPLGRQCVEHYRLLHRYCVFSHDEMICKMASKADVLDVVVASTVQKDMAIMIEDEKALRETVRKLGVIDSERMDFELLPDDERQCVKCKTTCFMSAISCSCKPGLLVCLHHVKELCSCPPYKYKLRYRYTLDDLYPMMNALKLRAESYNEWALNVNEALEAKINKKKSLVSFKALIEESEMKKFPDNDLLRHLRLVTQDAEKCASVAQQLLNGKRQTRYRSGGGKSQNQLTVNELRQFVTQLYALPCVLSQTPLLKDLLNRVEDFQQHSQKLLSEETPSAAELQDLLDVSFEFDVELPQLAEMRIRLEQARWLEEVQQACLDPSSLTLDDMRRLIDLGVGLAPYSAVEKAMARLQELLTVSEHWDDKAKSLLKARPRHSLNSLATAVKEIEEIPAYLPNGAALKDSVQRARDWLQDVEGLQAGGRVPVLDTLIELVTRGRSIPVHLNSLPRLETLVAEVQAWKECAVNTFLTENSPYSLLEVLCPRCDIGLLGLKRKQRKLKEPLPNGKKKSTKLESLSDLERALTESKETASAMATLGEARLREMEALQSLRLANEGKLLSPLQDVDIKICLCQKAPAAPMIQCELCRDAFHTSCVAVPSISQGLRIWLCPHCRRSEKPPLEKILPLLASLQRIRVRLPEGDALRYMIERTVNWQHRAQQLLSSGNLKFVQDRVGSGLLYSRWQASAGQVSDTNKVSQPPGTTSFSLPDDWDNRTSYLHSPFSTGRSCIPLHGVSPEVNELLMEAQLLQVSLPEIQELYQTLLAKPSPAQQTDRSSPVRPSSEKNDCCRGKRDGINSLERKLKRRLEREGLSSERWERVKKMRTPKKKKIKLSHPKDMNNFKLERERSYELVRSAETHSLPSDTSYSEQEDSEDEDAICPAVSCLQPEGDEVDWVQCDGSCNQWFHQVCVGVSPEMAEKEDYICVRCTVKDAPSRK

The test concerns the target Lysine-specific demethylase 5B (Homo sapiens) (UniProt Q9UGL1). Put plainly: Optimization screen for KDM5B Histone Demethylases FDH coupled qHTS against the LOPAC library (AID 1347166). Note: 0% is about no effect. The conditions noted are these: KDM5B demethylation, FDH-coupled NADH fluorescence (FDH is formaldehyde dehydrogenase); at 57.5 µM (top of the series). In outline: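 KDM5BDeltaAP (200nM final) preincubated 10 min with compound, then 12.5uM H3K4Me3, 25uM a-ketoglutarate, ascorbate, Fe(II), NAD+ and FDH added; 50mM HEPES pH 7.5, 0.01% Tween-20. NADH fluorescence (340/450 nm) change over 30 min, room temperature.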
In general terms: Quantitative high-throughput screening tests each substance at several concentrations.
With `CCCCCCCCCC(=O)NC(CN1CCOCC1)[C@H](O)c1ccccc1` (stereo partly specified), the activity, negative = inhibition was -9.31%.

Turning to `CC(N)=NCCCC[C@@H](N)C(=O)O`, the activity, negative = inhibition was -21.9%.

With `O=c1onc2n1-c1cc(Br)ccc1OC2`, the activity, negative = inhibition was -6.75%.

Take `N#CC(=C(\N)Sc1ccccc1N)/C(C#N)=C(/N)Sc1ccccc1N`: the activity, negative = inhibition was -5.86%.

Regarding `O=C1C2C=CC=CC2=NC(=S)N1CCN1CCC(=C(c2ccc(F)cc2)c2ccc(F)cc2)CC1` (stereo unspecified), the activity, negative = inhibition is -6.14%.

For `c1ccc(CN2CCC3(CCCc4ccccc43)CC2)cc1`, the activity, negative = inhibition was -0.246%.

As to `N#CC(C#N)=C(N)/C(C#N)=C/c1ccc(O)cc1`, the activity, negative = inhibition is -9.24%.

`C#CC(N)CCC(=O)O` (stereo unspecified): the activity, negative = inhibition is -0.625%.

With `CC1C(=O)N(C)C(=O)c2nc[nH]c21` (stereo unspecified), the activity, negative = inhibition is -5.54%.

In the case of `O=C(O)C1CN(CCCP(=O)(O)O)CCN1` (stereo unspecified), the activity, negative = inhibition is 0.457%.

Regarding `N[C@H]1CONC1=O`, the activity, negative = inhibition is -4.96%.

For `O=C(O)CCC(=O)N1CCCC1C(=O)O` (stereo unspecified), the activity, negative = inhibition is -3.62%.

For `CCC1(O)CC2CN(CCc3c([nH]c4ccccc34)[C@@](C(=O)OC)(c3cc4c(cc3OC)N(C=O)C3[C@]45CCN4CC=C[C@@](CC)([C@@H](OC(C)=O)[C@]3(O)C(=O)OC)[C@H]45)C2)C1` (stereo partly specified), the activity, negative = inhibition was -9.11%.

On to `N=C(N)c1ccc(OCCCCCOc2ccc(C(=N)N)cc2)cc1` (tested in a mixture with another compound), for which the activity, negative = inhibition was -13.6%.

As to `CN1CCCC1CCOC(C)(c1ccccc1)c1ccc(Cl)cc1` (stereo unspecified), the activity, negative = inhibition was -0.721%.

Take `NC(N)=[N+]1CCc2ccccc2C1`: the activity, negative = inhibition is 2.33%.

Regarding `COC(=O)C(N)Cc1ccc(Cl)cc1` (stereo unspecified), the activity, negative = inhibition was -3.16%.

Take `COc1ccccc1N1CCN(CCCCNC(=O)c2ccc3ccccc3c2)CC1`: the activity, negative = inhibition was -7.43%.

For `Nc1ncnc2c1nc(Br)n2C1OC2COP(=O)(O)O[C@@H]2C1O` (stereo partly specified), the activity, negative = inhibition is -2.56%.

On to `CN1CC(O)C(O)C(O)C1CO` (stereo unspecified), for which the activity, negative = inhibition was -6.96%.

`COc1ccc(C(=O)NCc2cccnc2)cc1C(=O)NCc1cccnc1`: the activity, negative = inhibition was -3.95%.
